# Data from publication doi:10.1101/2023.07.10.548322.
# Target: alpha-synuclein (aSyn) WT (human, UniProt P37840 1-140)
# Assay: RNA Bind-n-Seq
# Conditions: ssRNA
row,Sequence,binding signal [enrichment score]
1,UGGAUGGCGGGG,43.8
2,GGAGGAAGGGGA,41.1
3,GUGUAGGUGGGG,43.8
4,GCGGGAGGGCGG,49.1
5,GUGGAGAGGUGG,54.6
6,UGGGUGGGUGGG,46.4
7,GGGUGGGUUUGG,43.8
8,AGUGGGUGUGGA,49.1
9,GGGGGGGGGGUG,49.1
10,AGUUGGUGGUGG,46.4
11,GGGAUGUGUGGG,60.2
12,GGUGGUUUGUGG,43.8
13,AGUGCGGGGGGG,49.1
14,GUGGGGGUGGAU,60.2
15,UGGGAGGGGAGU,43.8
16,GGGCAGUGGAGG,54.6
17,GAGGCGGGAGGG,43.8

row,Sequence,binding signal [enrichment score]
1,GGCGGGGGGUGA,43.8
2,GAGUGGGUGGGA,43.8
3,GUGGGUGUGGUA,41.1
4,UGGGGUAUUGGG,43.8
5,UGGGGAGUGGGU,51.8
6,GGGGGAUGUGGU,46.4
7,AGUGGGGGGGAG,43.8
8,GGAGGCAGUGGG,41.1
9,GGUGGAUGAGGG,41.1
10,GAGGAGGGUGGG,57.4
11,GUGGGGGGGCAU,43.8
12,AGGGUGGCGGUG,49.1
13,AGUGGGGGGGUG,43.8
14,GGGAAGGUUGUG,43.8
15,GGGCUGGGAGUG,41.1
16,GUGGGGGGGGCA,43.8
17,AGGGGGGAGCAG,49.1
